Test results taken from the supplement of paper PMC6555819.

Experiments:
Experiment in all cases: PBM binding z-score (relative to random genomic background probes); higher = stronger binding; sequences stand for … in GC…GCGATTGACAGCGTAGAATGAAGG
[1] = tested on: FXR:RXRa (NR concentration 270 nM, RXRa partner concentration 90 nM)
Summary of the method: (§1)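 Custom Agilent 4×180K protein-binding microarrays carried double-stranded probes, each with a 34-nt variable region. These regions held direct-repeat seeds, single-nucleotide variants, half-site ablations and random human genomic background sequences. Ligand-free nuclear receptor dimers were incubated on the arrays for 1 h, antibodies against each partner (one per run) detected binding, and scanned fluorescence was regression-normalized. Binding z-scores take the random background probes as reference.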

[2] = tested on: LXRa:RXRa (NR concentration 270 nM, RXRa partner concentration 90 nM)
Summary of the method: as §1

[3] = tested on: LXRa homodimer (NR concentration 270 nM)
Summary of the method: as §1

[4] = tested on: LXRb:RXRa (NR concentration 270 nM, RXRa partner concentration 90 nM)
Summary of the method: as §1

[5] = tested on: LXRb homodimer (NR concentration 270 nM)
Summary of the method: as §1

[6] = tested on: PPARa:RXRa (NR concentration 270 nM, RXRa partner concentration 90 nM)
Summary of the method: as §1

[7] = tested on: PPARg:RXRa (NR concentration 180 nM, RXRa partner concentration 90 nM)
Summary of the method: as §1

[8] = tested on: PPARg:RXRa 270nM:90nM, anti-RXR (NR concentration 270 nM, RXRa partner concentration 90 nM)
Summary of the method: as §1

[9] = tested on: PPARg:RXRa 30nM:10nM, anti-RXR (NR concentration 30 nM, RXRa partner concentration 10 nM)
Summary of the method: as §1

[10] = tested on: PPARg:RXRa 90nM:30nM, anti-RXR (NR concentration 90 nM, RXRa partner concentration 30 nM)
Summary of the method: as §1

[11] = tested on: PPARg:RXRa DBDmut IVT, anti-RXR (DBD mutation: RXRa K156A/R161A, NR concentration 270 nM, RXRa partner concentration 90 nM)
Summary of the method: as §1

[12] = tested on: PPARg:RXRa IVT, anti-PPARg (NR concentration 270 nM, RXRa partner concentration 90 nM)
Summary of the method: as §1

[13] = tested on: PPARg DBDmut:RXRa IVT, anti-PPARg (DBD mutation: PPARg1 K132A/R137A, NR concentration 270 nM, RXRa partner concentration 90 nM)
Summary of the method: as §1

[14] = tested on: PPARg DBDmut IVT, anti-PPARg (DBD mutation: PPARg1 K132A/R137A, NR concentration 270 nM)
Summary of the method: as §1

[15] = tested on: PPARg homodimer (NR concentration 180 nM)
Summary of the method: as §1

[16] = tested on: PXR:RXRa (NR concentration 270 nM, RXRa partner concentration 90 nM)
Summary of the method: as §1

[17] = tested on: PXR homodimer (NR concentration 270 nM)
Summary of the method: as §1

[18] = tested on: RARa:RXR (NR concentration 270 nM, RXRa partner concentration 90 nM)
Summary of the method: as §1

[19] = tested on: RARa homodimer (NR concentration 270 nM)
Summary of the method: as §1

[20] = tested on: RARb:RXRa (NR concentration 270 nM, RXRa partner concentration 90 nM)
Summary of the method: as §1

| Sequence | PBM binding z-score [1] | PBM binding z-score [2] | PBM binding z-score [3] | PBM binding z-score [4] | PBM binding z-score [5] | PBM binding z-score [6] | PBM binding z-score [7] | PBM binding z-score [8] | PBM binding z-score [9] | PBM binding z-score [10] | PBM binding z-score [11] | PBM binding z-score [12] | PBM binding z-score [13] | PBM binding z-score [14] | PBM binding z-score [15] | PBM binding z-score [16] | PBM binding z-score [17] | PBM binding z-score [18] | PBM binding z-score [19] | PBM binding z-score [20] |
| --- | --- | --- | --- | --- | --- | --- | --- | --- | --- | --- | --- | --- | --- | --- | --- | --- | --- | --- | --- | --- |
| TCTTGTAGACCAAAGGTTAAGAAAGCCGAAGCCT | 1.29 | 1.9 | -0.151 | 1.82 | -0.338 | 4.78 | 8.36 | 8.52 | 8.06 | 9.8 | 2.06 | 3.9 | 0.87 | 0.749 | 0.811 | 1.58 | -0.8 | 2.39 | -0.178 | 2.03 |
| AATACAGGGTCTTCGTAGGCCAGAGTACGCACAG | -0.0491 | 0.0766 | -0.419 | -0.205 | -0.311 | 0.156 | 0.75 | 0.174 | 0.334 | 0.137 | 0.0875 | 0.764 | 0.236 | 0.68 | -0.584 | -0.0215 | -0.304 | 0.585 | 0.404 | 0.544 |
| CGTCCAAGGTCAGAGAGGTCAGGGAATGCCGAGT | 6.63 | 5.17 | 3.24 | 4.51 | 0.359 | 5 | 4.38 | 4.53 | 1.42 | 3.6 | 2.19 | 3.4 | 0.15 | 0.231 | 4.31 | 5.87 | 10.6 | 5.44 | 1.09 | 5.55 |
| CATCCTAGGTCAGGGCCAGTATAGGAGGAACGTT | 2.24 | 2.03 | 0.118 | 1.17 | -0.0238 | 2.75 | 1.89 | 2.19 | 0.615 | 1.34 | 3.29 | 3.82 | 0.575 | -0.518 | 1.36 | 0.842 | -0.294 | 1.65 | 0.477 | 3.65 |
| ATCGAAAGGTCGAAGGTGAGTATCCCCACCCGAA | 3.99 | 3.46 | 0.139 | 2.58 | 0.489 | 4.42 | 4.5 | 4.68 | 2.04 | 3.58 | 0.0448 | 2.14 | 0.338 | 0.675 | 1.12 | 2.87 | -0.31 | 3.89 | 0.365 | 3.68 |
| TAGCCTAGGTCATCGGCCAGTATACCACGCGAAC | 4.02 | 3.35 | 0.717 | 2.54 | 0.178 | 3.56 | 2.62 | 2.75 | 0.448 | 1.67 | 1.44 | 2.98 | 1.05 | 0.00127 | 1.6 | 1.62 | -0.365 | 2.58 | -0.512 | 3.75 |
